High-throughput results from PubChem BioAssay.
HCV inh: inhibitors of hepatitis C virus infection | Potency, µM (highest dose often 41.8 µM), hits mostly inhibitors | AID 651820 | 340,000 tested, 3.4% active | Huh7.5.1 HCVcc-Cre infection, luciferase reporter, 44 h
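Cells seeded at 1,000/well and cultured 4 h, then compounds added followed by HCVcc-Cre virus (~0.5 moi). After 44 h further culture, luciferase substrate was added, plates held 15 min at room temperature, and luminescence read for 15 sec.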
Lassa entry inh: blocks Lassa virus binding to or entry into cells; Lassa virus pseudotype entry inhibition, cell reporter; Potency, µM (series often up to 37.9 µM), usual class: inhibitors; 300,000 tested, 1.2% active; AID 540256; calls by dose curve; tested in HEK293 cells; further: nearly all actives have a fitted effect of over 50% in size
FMDV antiviral: foot and mouth disease virus antiviral activity. FMDV antiviral cell-based qHTS. AID 1159524. 410,000 tested, 1.2% active. Potency, µM (doses to about 57.9 µM), usual class: inhibitors; calls by dose curve; tested in HEK293T cells; further: read-out not given here; nearly all actives have a fitted effect of over 45% in size
HCMV inh: human cytomegalovirus inhibition | HFF cells, HCMV-luciferase reporter, 72 h; hits give low values | AID 1259415 | 410,000 tested, 4.5% active | activity change, negative = inhibition, % at 57.5 µM; in the data active means activity change below about -60%; inconclusive means no clear call, values can overlap the other calls; inactive means above about -39%
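Two compound doses tested in HFFs infected with HCMV-luciferase, MOI 1 PFU/cell, 72 h at 37C. Lysate luminescence read with OneGlo; data normalized against buffer-only and 10uM Salinomycin inhibitor controls.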
MARV entry inh: blocks Marburg virus binding to or entry into cells; Marburg virus pseudotyped entry inhibition, cell reporter; Potency, µM (series often up to 37.8 µM), most hits filed as inhibitors; 300,000 tested, 1.8% active; AID 540276; calls by dose curve; tested in HEK293 cells
G2M arrest HeLa: causes HeLa cells to arrest in G2/M phase; 25 tested, 60% active; HeLa cell cycle G2/M arrest, Hoechst DNA content imaging; shares compounds with MARV entry inh; Potency, µM, actives largely listed as inhibitors
WI-38 cytotox: toxic to WI-38 fibroblasts in PNC inhibitor counter-screen; shares compounds with MARV entry inh; WI-38 normal lung fibroblasts, ATPLite luminescence ATP viability, 24 h; Potency, µM (titrated, usually from 46.1 µM), actives largely listed as inhibitors; 120 tested, under 10 active
PNC assembly inh: confirmation of perinucleolar compartment assembly inhibitors. shares compounds with MARV entry inh. PC3M PTB-GFP, PNC prevalence imaging, 16 h. Potency, µM (doses to about 46.1 µM), usual class: inhibitors. 120 tested, 50% active. AID 2730
PC3M caspase: PC3M caspase 3/7 activation by PNC inhibitor hits | shares compounds with MARV entry inh | PC3M-GFP caspase 3/7 activation, luminescence, 24 h | activity change, positive = activation, % at 46.1 µM | 120 tested, under 10 active | AID 2731
Large screens that a line does not name were inactive (follow-up assays come after a bar, where shown); ! = repeats disagree. Rows were chosen to be rich in hits. Some 7.9% of all compounds tested hit in one or more screens of this group. Unless noted, the call rests on the fitted dose curve; in most records, active means well fitted curve in the direction sought with a large enough effect; inconclusive means small, poorly fitted or top-dose-only effect, or another doubt; inactive means no such curve, though single readings can be large; an effect the other way counts as inactive or inconclusive.

CCN(CC)S(=O)(=O)c1ccc(N2CCOCC2)c(NC(=O)CC(C)(C)C)c1	none (no result: Lassa entry inh, MARV entry inh)
COc1ccc(CCCC2=NC3C=CC=CC3=N2)cc1 (stereo not given)	none (no result: HCV inh, Lassa entry inh, FMDV antiviral, HCMV inh)
CC(C)CNC(=O)CSc1nnc(-c2cccc(S(=O)(=O)N3CCCCC3)c2)o1	none | WI-38 cytotox inactive | PNC assembly inh inactive | PC3M caspase inactive
C[C@]12CC[C@@H]3c4ccc(O)cc4CC[C@H]3[C@@H]1CC[C@@H]2O	Lassa entry inh inconclusive, MARV entry inh inconclusive | G2M arrest HeLa 10
CN=C1S/C(=C\c2ccc(N3CCCC3)c(F)c2)C(=O)N1C	none
COc1ccc(CN2CCC(C(=O)NCCc3ccc(OC)c(OC)c3)CC2)c(OC)c1	MARV entry inh inconclusive | WI-38 cytotox inactive | PNC assembly inh inconclusive | PC3M caspase inactive
CCC1(O)CC2CN(CCc3c([nH]c4ccccc34)[C@@](C(=O)OC)(c3cc4c(cc3OC)N(C=O)C3[C@]45CCN4CC=C[C@@](CC)([C@@H](OC(C)=O)[C@]3(O)C(=O)OC)[C@H]45)C2)C1 (stereo not given in full)	MARV entry inh 13µM! (no result: HCV inh, Lassa entry inh, FMDV antiviral, HCMV inh) | G2M arrest HeLa inconclusive
CCCNc1nc2c(c(=O)n(C)c(=O)n2C)n1CCCc1ccccc1	HCV inh inconclusive, FMDV antiviral inconclusive (no result: Lassa entry inh, MARV entry inh)
Cc1sc2nc(C3CC3)nc(SCC(=O)N3c4ccccc4CC3C)c2c1C (stereo not given)	HCV inh 11µM, Lassa entry inh 1.8µM, MARV entry inh 4.1µM (no result: HCMV inh) | WI-38 cytotox inactive | PNC assembly inh 7.1µM | PC3M caspase inactive
CCn1c(=N)n(CC(O)COc2ccccc2)c2ccccc21 (stereo not given)	none (no result: HCV inh, MARV entry inh)
O=c1oc(C2(O)CCCCC2)cc2ccccc12	none (no result: Lassa entry inh, MARV entry inh)
NC(=S)NNc1ccnc2cc(Cl)ccc12	MARV entry inh inconclusive
COc1ccc(CN2CCc3c(c(=O)n4ncc(C(=O)N5CCN(c6ccccc6F)CC5)c4n3C)C2)cc1	FMDV antiviral inconclusive, HCMV inh inconclusive (no result: HCV inh, MARV entry inh)
CC(C)N1CCC1(C)C(=O)Nc1ccc(-n2cccc2)cc1 (stereo not given)	none (no result: HCV inh, Lassa entry inh, MARV entry inh)
C/C(=N/OCO/N=C(/C)c1ccc(F)cc1)c1ccc(F)cc1	Lassa entry inh 3.2µM, MARV entry inh inconclusive | WI-38 cytotox inactive | PNC assembly inh 22µM | PC3M caspase inactive
CN(C)CCCN1c2ccccc2Sc2ccc(Cl)cc21	HCV inh inconclusive, Lassa entry inh 23µM, FMDV antiviral inconclusive, HCMV inh -66!, MARV entry inh 5.6µM | G2M arrest HeLa inconclusive
COc1cccc(/C=N/NC(=O)c2cc3c(OC)c(OC)ccc3[nH]2)c1OC	HCV inh inconclusive, Lassa entry inh inconclusive, MARV entry inh inconclusive | WI-38 cytotox inactive | PNC assembly inh inconclusive | PC3M caspase inactive
CN(C)c1ccc(N2C(=O)CSC2=S)cc1	HCMV inh inconclusive
CCOC(=O)c1nnc(-c2cccs2)nc1Oc1ccccc1C(=O)OC	FMDV antiviral inconclusive
Cc1cc(C(=O)COc2ccccc2Cl)c(C)n1-c1ccc2c(c1)OCO2	Lassa entry inh 4.1µM, MARV entry inh 16µM | WI-38 cytotox inactive | PNC assembly inh 7.9µM | PC3M caspase inactive
CSc1nc(-c2ccc(C)cc2)nc(C(Cl)Cl)n1	HCV inh 3.2µM, Lassa entry inh inconclusive, MARV entry inh inconclusive (no result: HCMV inh) | WI-38 cytotox inactive | PNC assembly inh 13µM | PC3M caspase inconclusive
O=C(N/N=C\c1ccc([N+](=O)[O-])s1)c1cncc(Br)c1	HCV inh 10µM, Lassa entry inh 2.9µM, FMDV antiviral inconclusive, HCMV inh -100, MARV entry inh 2.6µM | WI-38 cytotox inactive | PNC assembly inh 22µM | PC3M caspase inconclusive
Cc1ccc(Cl)cc1N(CC(=O)N1CCCCCC1)S(C)(=O)=O	none | WI-38 cytotox inactive | PNC assembly inh inactive | PC3M caspase inactive
Nc1[nH]n2c(=O)cc(-c3ccccc3)nc2c1N=Nc1ccc(S(N)(=O)=O)cc1	none
CNc1ccc2oc(C[C@H]3O[C@@]4(CC[C@H]3C)O[C@H]([C@H](C)C(=O)c3ccc[nH]3)[C@H](C)C[C@H]4C)nc2c1C(=O)O	HCV inh 2.2µM, Lassa entry inh 0.23µM, FMDV antiviral inconclusive, HCMV inh -100, MARV entry inh 2.9µM | G2M arrest HeLa 4.5
COC(=O)c1ccccc1NC(=O)Cn1c(=O)n(CCCC(=O)NCc2ccccc2Cl)c(=O)c2ccccc21	none (no result: HCV inh)
O=C(Nc1ccc(F)cc1)c1ccc(-n2cnnc2)cc1	none (no result: HCV inh, MARV entry inh)
CCOc1ccccc1NC(=O)Cn1c(=O)ccc2cc(S(=O)(=O)N3CCC(C)CC3)ccc21	Lassa entry inh inconclusive (no result: HCV inh, MARV entry inh)
CC(C)CN1C(=O)C(=O)N(CC(=O)c2ccc3c(c2)CCCC3)C1=O	MARV entry inh inconclusive
Cc1cc(C)c(S(=O)(=O)/N=C2/C=C(Sc3ncn[nH]3)C(=O)c3ccccc32)cc1C	HCV inh inconclusive, Lassa entry inh 13µM, FMDV antiviral inconclusive, HCMV inh -100, MARV entry inh 1.6µM | WI-38 cytotox inactive | PNC assembly inh 6.3µM | PC3M caspase inactive
O=S(=O)(NCCc1nnc2ccc(SCc3cccc(Cl)c3)nn12)c1ccccc1	none (no result: HCV inh, MARV entry inh)
CC(=O)Nc1ccc(NC(=O)COC(=O)c2cc([N+](=O)[O-])ccc2N2CCOCC2)cc1	none
Cc1nc(SCC(=O)Nc2ccccc2Cl)cc(-c2ccccc2)n1	HCMV inh inconclusive, MARV entry inh inconclusive (no result: HCV inh)
COC(=O)c1ccc(CN2CCC3(CCC(CNC(=O)c4ccccc4)O3)CC2)cc1 (stereo not given)	none (no result: HCV inh, Lassa entry inh, HCMV inh, MARV entry inh)
COc1cc(NC(=O)c2ccccc2)c(OC)cc1NC(=O)CN1C(=O)NC2(CCCCC2C)C1=O (stereo not given)	HCV inh inconclusive (no result: Lassa entry inh, MARV entry inh)
COc1ccccc1NC1=C(N2CCCCC2)C(=O)c2ccccc2C1=O	HCV inh inconclusive, Lassa entry inh inconclusive, FMDV antiviral 10µM, MARV entry inh inconclusive (no result: HCMV inh) | WI-38 cytotox inactive | PNC assembly inh 11µM | PC3M caspase inconclusive
O=C(Nc1cccc(S(=O)(=O)N2CCCCCC2)c1)c1ccc2c(c1)OCO2	HCV inh inconclusive, Lassa entry inh inconclusive, HCMV inh -62, MARV entry inh inconclusive | WI-38 cytotox inactive | PNC assembly inh inactive | PC3M caspase inactive
Cc1cnc(NC(=O)COc2cccc3c2OC(C)(C)C3)s1	HCV inh inconclusive, Lassa entry inh 0.71µM, HCMV inh -88, MARV entry inh inconclusive | WI-38 cytotox inactive | PNC assembly inh 7.9µM | PC3M caspase inactive
Cn1nc(-c2ccccc2)c(-c2ccccc2)c(C(=O)Nc2ccccc2C(N)=O)c1=O	none (no result: HCV inh)
